Source: PubChem BioAssay AID1159580 (chemical genetic matrix, 2015)
About 2,000 (36%) of roughly 5,500 compounds were called active. Roughly 18% stayed inconclusive and do not appear here. Cut-off read from the data, not from the text of the source: active = normalized growth mostly below about 0.91 (no sharp cut-off); inconclusive = no clear call, values can overlap the other calls; inactive = mostly above about 0.92. This is one part of the list.

Test: chemical genetic growth profiling, strain panel (AID 1159580);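 note: tested at 20 µM; growth read once vehicle control cultures reached saturation at 30 °C; 1 = growth at the plate median or of vehicle wells; lower values mean less growth of the strain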
Details: growth OD

Measured: normalized growth

CNC[C@H](O)c1cccc(O)c1
inactive: S. cerevisiae deletion strains, locus YKL009W, strain mrt4, stronger effect = lower value 1 | S. cerevisiae deletion strains, locus YKL068W, stronger effect = lower value 1.01 | S. cerevisiae deletion strains, locus YKL085W, strain MDH1 (second series), stronger effect = lower value 1.01 | S. cerevisiae deletion strains, locus YKL085W, strain MDH1, stronger effect = lower value 1.01 | S. cerevisiae deletion strains, locus YKL160W, strain elf1, stronger effect = lower value 0.963 | S. cerevisiae deletion strains, locus YKL190W, strain CNB1, stronger effect = lower value 1 | S. cerevisiae deletion strains, locus YKR001C, strain vps1, stronger effect = lower value 1.02 | S. cerevisiae deletion strains, locus YKR026C, strain gcn3, stronger effect = lower value 0.99 | S. cerevisiae deletion strains, locus YKR091W, strain srl3, stronger effect = lower value 0.962 | S. cerevisiae deletion strains, locus YLL001W, strain dnm1, stronger effect = lower value 0.962 | S. cerevisiae deletion strains, locus YLL026W, stronger effect = lower value 0.977 | S. cerevisiae deletion strains, locus YLL041C, strain sdh2, stronger effect = lower value 0.985 | S. cerevisiae deletion strains, locus YLR027C, strain aat2, stronger effect = lower value 0.974 | S. cerevisiae deletion strains, locus YLR039C, strain RIC1, stronger effect = lower value 1.03 | S. cerevisiae deletion strains, locus YLR058C, strain SHM2, stronger effect = lower value 1.01 | S. cerevisiae deletion strains, locus YLR102C, strain apc9, stronger effect = lower value 1.01 | S. cerevisiae deletion strains, locus YLR113W, strain HOG1, stronger effect = lower value 1 | S. cerevisiae deletion strains, locus YLR221C, strain rsa3, stronger effect = lower value 0.987 | S. cerevisiae deletion strains, locus YLR258W, strain gsy2, stronger effect = lower value 0.986 | S. cerevisiae deletion strains, locus YLR262C, strain YPT6 (second series), stronger effect = lower value 0.969 | S. cerevisiae deletion strains, locus YLR262C, strain YPT6, stronger effect = lower value 1.03 | S. cerevisiae deletion strains, locus YLR268W, strain sec22, stronger effect = lower value 1.02 | S. cerevisiae deletion strains, locus YLR320W, strain mms22, stronger effect = lower value 0.964 | S. cerevisiae deletion strains, locus YLR330W, strain CHS5, stronger effect = lower value 1.01 | S. cerevisiae deletion strains, locus YLR342W, strain FKS1 (second series), stronger effect = lower value 0.994 | S. cerevisiae deletion strains, locus YLR342W, strain FKS1, stronger effect = lower value 0.963 | S. cerevisiae deletion strains, locus YLR357W, strain rsc2, stronger effect = lower value 0.906 | S. cerevisiae deletion strains, locus YLR370C, strain arc18, stronger effect = lower value 0.991 | S. cerevisiae deletion strains, locus YLR371W, strain rom2, stronger effect = lower value 1.01 | S. cerevisiae deletion strains, locus YLR384C, strain iki3, stronger effect = lower value 0.979 | S. cerevisiae deletion strains, locus YLR418C, strain cdc73, stronger effect = lower value 1.02 | S. cerevisiae deletion strains, locus YML016C, strain PPZ1, stronger effect = lower value 1.01 | S. cerevisiae deletion strains, locus YML032C, strain rad52, stronger effect = lower value 1.02 | S. cerevisiae deletion strains, locus YML120C, strain ndi1, stronger effect = lower value 0.979 | S. cerevisiae deletion strains, locus YML124C, strain tub3, stronger effect = lower value 1.02 | S. cerevisiae deletion strains, locus YMR058W, strain fet3, stronger effect = lower value 0.971 | S. cerevisiae deletion strains, locus YMR078C, strain ctf18, stronger effect = lower value 1.01 | S. cerevisiae deletion strains, locus YMR125W, strain sto1, stronger effect = lower value 0.995 | S. cerevisiae deletion strains, locus YMR129W, stronger effect = lower value 0.988 | S. cerevisiae deletion strains, locus YMR205C, strain PFK2, stronger effect = lower value 0.965 | S. cerevisiae deletion strains, locus YMR223W, strain ubp8, stronger effect = lower value 1.01 | S. cerevisiae deletion strains, locus YMR231W, strain pep5, stronger effect = lower value 0.982 | S. cerevisiae deletion strains, locus YMR263W, strain SAP30, stronger effect = lower value 1.01 | S. cerevisiae deletion strains, locus YMR307W, strain GAS1, stronger effect = lower value 1.02 | S. cerevisiae deletion strains, locus YNL067W, strain RPL9B, stronger effect = lower value 1 | S. cerevisiae deletion strains, locus YNL071W, strain lat1, stronger effect = lower value 0.998 | S. cerevisiae deletion strains, locus YNL128W, strain TEP1, stronger effect = lower value 1.01 | S. cerevisiae deletion strains, locus YNL153C, strain GIM3, stronger effect = lower value 1.01 | S. cerevisiae deletion strains, locus YNL183C, strain NPR1, stronger effect = lower value 0.975 | S. cerevisiae deletion strains, locus YNL209W, strain ssb2, stronger effect = lower value 0.991 | S. cerevisiae deletion strains, locus YNL233W, strain BNI4, stronger effect = lower value 1.01 | S. cerevisiae deletion strains, locus YNL248C, strain rpa49, stronger effect = lower value 0.988 | S. cerevisiae deletion strains, locus YNL250W, strain rad50, stronger effect = lower value 1.02 | S. cerevisiae deletion strains, locus YNL271C, strain bni1, stronger effect = lower value 1.02 | S. cerevisiae deletion strains, locus YNL298W, strain CLA4, stronger effect = lower value 1.03 | S. cerevisiae deletion strains, locus YNL307C, strain MCK1, stronger effect = lower value 1.02 | S. cerevisiae deletion strains, locus YNL322C, strain KRE1 (second series), stronger effect = lower value 0.976 | S. cerevisiae deletion strains, locus YNL322C, strain KRE1, stronger effect = lower value 1 | S. cerevisiae deletion strains, locus YNR049C, strain mso1, stronger effect = lower value 0.993 | S. cerevisiae deletion strains, locus YNR052C, strain pop2, stronger effect = lower value 1.02 | S. cerevisiae deletion strains, locus YOL006C, strain TOP1, stronger effect = lower value 1.05 | S. cerevisiae deletion strains, locus YOL012C, strain htz1 0.81 | S. cerevisiae deletion strains, locus YOL147C, strain pex11, stronger effect = lower value 1.02 | S. cerevisiae deletion strains, locus YOR001W, strain rrp6, stronger effect = lower value 0.977 | S. cerevisiae deletion strains, locus YOR061W, strain CKA2, stronger effect = lower value 1.01 | S. cerevisiae deletion strains, locus YOR069W, strain VPS5, stronger effect = lower value 1.01 | S. cerevisiae deletion strains, locus YOR070C, strain gyp1, stronger effect = lower value 0.994 | S. cerevisiae deletion strains, locus YOR080W, strain dia2, stronger effect = lower value 0.98 | S. cerevisiae deletion strains, locus YOR083W, strain WHI5, stronger effect = lower value 0.953 | S. cerevisiae deletion strains, locus YOR106W, strain vam3, stronger effect = lower value 0.98 | S. cerevisiae deletion strains, locus YOR136W, strain idh2, stronger effect = lower value 1.02 | S. cerevisiae deletion strains, locus YOR144C, strain elg1, stronger effect = lower value 1.01 | S. cerevisiae deletion strains, locus YOR184W, strain ser1, stronger effect = lower value 1.04 | S. cerevisiae deletion strains, locus YOR231W, strain MKK1, stronger effect = lower value 1 | S. cerevisiae deletion strains, locus YOR265W, strain rbl2, stronger effect = lower value 0.989 | S. cerevisiae deletion strains, locus YOR270C, strain vph1, stronger effect = lower value 1 | S. cerevisiae deletion strains, locus YOR290C, strain snf2, stronger effect = lower value 0.993 | S. cerevisiae deletion strains, locus YOR316C, strain cot1, stronger effect = lower value 1.02 | S. cerevisiae deletion strains, locus YPL051W, strain arl3, stronger effect = lower value 0.973 | S. cerevisiae deletion strains, locus YPL055C, strain LGE1, stronger effect = lower value 1.01 | S. cerevisiae deletion strains, locus YPL078C, strain atp4, stronger effect = lower value 0.966 | S. cerevisiae deletion strains, locus YPL106C, strain sse1, stronger effect = lower value 0.95 | S. cerevisiae deletion strains, locus YPL240C, strain hsp82, stronger effect = lower value 0.982 | S. cerevisiae deletion strains, locus YPL241C, strain CIN2, stronger effect = lower value 1.01 | S. cerevisiae deletion strains, locus YPL256C, strain CLN2, stronger effect = lower value 1.01 | S. cerevisiae deletion strains, locus YPR119W, strain clb2, stronger effect = lower value 1.01 | S. cerevisiae deletion strains, locus YPR141C, strain kar3, stronger effect = lower value 1.02 | S. cerevisiae deletion strains, locus YPR163C, strain tif3, stronger effect = lower value 1.02 | S. cerevisiae deletion strains, locus YPR167C, strain met16, stronger effect = lower value 1.02 | S. cerevisiae deletion strains, strain wtn01, stronger effect = lower value 1.01 | S. cerevisiae strains, strain wild type, stronger effect = lower value 1.01
